Measured values published in PubChem BioAssay.
The source made the active and inactive calls.

Columns and labels:
[1] = tested on: Human papillomavirus type 1a protein E7 (residues 44-93); assay: small molecules binding HPV E7 44-93 – biochemical, small-molecule microarray, residues 44-93, 635 nm fluorescence, primary screen (AID 1108); settings: fluorescence 635 nm, higher = more signal;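 also: E7 fragment applied at 1 µg/mL in TBST for 1 h at 4 C; score combines spot fluorescence with its signal to noise ratio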
[2] = hepatitis C replication reporter changes, two-sided – Huh7 cells, luciferase reporter, HCV replication inhibitor project, primary screen (AID 1109); settings: Huh7 HCV replicon luciferase reporter, 48 h; higher = more signal;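 also: huh7 hepatoma cells harbouring a luciferase neomycin HCV replicon reporter; luciferase luminescence as measure of HCV replicon replication; test concentration not given here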
[3] = target: Left-right determination factor 2 (Homo sapiens) (UniProt O00292); assay: small molecules binding LEFTY2 protein – biochemical, small-molecule microarray, 635 nm fluorescence scan, primary screen (AID 1110); settings: higher = more signal
[4] = target: Calmodulin-1 (Homo sapiens) (UniProt P0DP23); assay: small molecules binding calmodulin-1 with EGTA – biochemical, small-molecule microarray, Cy5-labelled CALM1, profiling panel (AID 1111); settings: Cy5-CALM1 binding fluorescence, higher = more signal;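 also: labelled calmodulin applied in Tris saline Tween buffer holding calcium plus EGTA and DTT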
[5] = target: Calmodulin-1 (Homo sapiens) (UniProt P0DP23); assay: small molecules binding Ca-loaded calmodulin-1 – biochemical, small-molecule microarray, Cy5-labelled CALM1, plus calcium, artefact control for SMM control-protein annotation, profiling panel (AID 1112); settings: Cy5-CALM1 binding fluorescence, higher = more signal;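 also: score merges spot fluorescence with signal to noise from triplicate slides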
[6] = probe aWnt5a binding to arrayed compounds – biochemical, biotinylated probe, 635/667 nm fluorescence, primary screen (AID 1113); settings: small-molecule microarray, higher = more signal;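 also: score merges 667 nm fluorescence intensity with signal-to-noise per printed feature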
[7] = probe aShh binding to arrayed compounds – biochemical, biotinylated probe, 635/667 nm fluorescence, primary screen (AID 1114); settings: small-molecule microarray, higher = more signal;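 also: probe is biotin-labelled aShh protein from a stem cell growth factor screen; measures binding of labelled protein to compounds printed on the slide; score merges feature fluorescence at 667 nm with signal-to-noise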
[8] = probe aNog binding to arrayed compounds – biochemical, biotinylated probe, 635/667 nm fluorescence, primary screen (AID 1115); settings: small-molecule microarray, higher = more signal;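 also: probe is biotinylated aNog protein used at 0.15 µg/mL for 1 h at 4 C; z-score combines 667 nm fluorescence of each spot with its signal to noise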
[9] = target: Torsin-1A-interacting protein 1 (Homo sapiens) (UniProt Q5JTV8); assay: compound microarray binding of lysate hLAP1 – cell lysate, small-molecule microarray, COS7 lysate, 635/667 nm fluorescence, primary screen (AID 1116); settings: 635 nm fluorescence, higher = more signal
[10] = target: Alpha-bungarotoxin (Bungarus multicinctus) (UniProt P60615); assay: compounds binding labelled alpha-BTX control protein – biochemical, small-molecule microarray, Alexa647 label, 635/667 nm fluorescence, artefact control for SMM control protein annotation, profiling panel (AID 1117); settings: alpha-BTX-A647 binding fluorescence, higher = more signal
Albumin (Bos taurus) = Albumin (Bos taurus) (UniProt P02769); assay: compounds binding labelled BSA control protein – biochemical, small-molecule microarray, Alexa647 label, 635/667 nm fluorescence, artefact control for SMM control protein annotation, profiling panel (AID 1118); settings: BSA-A647 binding, fluorescence 635 nm, higher = more signal;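 also: score merges 667 nm emission intensity and signal-to-noise per printed compound spot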
[11] = probe aXIP binding to arrayed compounds – biochemical, NeuroSMM set, 635/667 nm fluorescence, primary screen (AID 1119); settings: small-molecule microarray, higher = more signal, called active from +8 up or from −8 down;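 also: probe is the protein aXip251-270 applied at 1 µg/mL to compound-printed slides; binding of probe to printed compounds measured as 667 nm fluorescence plus signal to noise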
[12] = probe aNOTCH3 binding on compound microarray – biochemical, small-molecule microarray, 635/667 nm fluorescence, primary screen (AID 1120); settings: higher = more signal;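 also: probe is a biotin-tagged antibody raised against NOTCH3 rather than NOTCH3 protein; score merges spot fluorescence near 667 nm with spot signal to noise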
[13] = probe aNOTCH2 binding on compound microarray – biochemical, small-molecule microarray, 635/667 nm fluorescence, primary screen (AID 1121); settings: higher = more signal;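 also: score merges feature fluorescence read at 667 nm with its signal to noise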
[14] = target: Carbonic anhydrase 2 (Homo sapiens) (UniProt P00918); assay: compounds binding carbonic anhydrase 2 – biochemical, small-molecule microarray, Alexa647-labelled CAII, profiling panel (AID 1122); settings: CAII-A647 binding fluorescence, higher = more signal
[15] = COS7 lysate on small-molecule microarray, probe aHis, 635 nm (AID 1123); settings: COS7 cell lysate, fluorescence, higher = more signal;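 also: z-score combines 667nm fluorescence intensity with signal-to-noise per printed compound spot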
[16] = probe aLAP1 signal on lysate-treated microarray – cell lysate, small-molecule microarray, COS7 lysate, primary screen (AID 1124); settings: probe aLAP1, fluorescence, higher = more signal;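 also: lysate comes from COS7 cells expressing LAP1 and is applied at 0.3 µg/mL; score merges spot fluorescence near 667 nm with signal-to-noise over triplicate slides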
Sam68 (KHDRBS1) = assay: compounds binding KHDRBS1 protein – biochemical, small-molecule microarray, 635 nm fluorescence, primary screen (AID 1125); settings: higher = more signal;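 also: score merges 667 nm channel intensity with signal to noise over triplicate slides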
[17] = tested on: Chordin-like protein 2 (CHRDL2); assay: compounds binding chordin-like 2 – biochemical, small-molecule microarray, 635 nm fluorescence, primary screen (AID 1126); settings: fluorescence 635 nm, higher = more signal;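 also: printed compound slides probed with Chrdl2 protein at 4 µg/mL for 1 h at 4 C; score merges 667 nm emission intensity with signal to noise over three replicate slides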
[18] = target: Concanavalin-A (Canavalia ensiformis) (UniProt P02866); assay: compounds binding concanavalin A lectin – biochemical, small-molecule microarray, Alexa647 label, 635 nm, artefact control for SMM control protein annotation, primary screen (AID 1127); settings: ConA-A647 binding fluorescence, higher = more signal;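 also: z combines 667 nm emission intensity with signal-to-noise across three replicate slides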
Sequence of Concanavalin-A (Canavalia ensiformis) (P02866 whole entry, looked up): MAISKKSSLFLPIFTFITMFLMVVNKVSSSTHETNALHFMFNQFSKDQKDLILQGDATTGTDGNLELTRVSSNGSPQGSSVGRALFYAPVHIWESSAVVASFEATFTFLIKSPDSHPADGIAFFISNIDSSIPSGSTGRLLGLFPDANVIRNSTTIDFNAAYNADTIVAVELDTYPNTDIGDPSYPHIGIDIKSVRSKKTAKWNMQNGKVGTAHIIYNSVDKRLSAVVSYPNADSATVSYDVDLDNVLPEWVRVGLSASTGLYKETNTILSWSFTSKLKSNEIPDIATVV

Sequence of Alpha-bungarotoxin (Bungarus multicinctus) (P60615 whole entry, looked up): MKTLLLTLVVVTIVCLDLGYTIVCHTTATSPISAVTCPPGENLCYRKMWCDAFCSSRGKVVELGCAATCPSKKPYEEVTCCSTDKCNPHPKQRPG
Sequence of Albumin (Bos taurus) (P02769 whole entry, looked up): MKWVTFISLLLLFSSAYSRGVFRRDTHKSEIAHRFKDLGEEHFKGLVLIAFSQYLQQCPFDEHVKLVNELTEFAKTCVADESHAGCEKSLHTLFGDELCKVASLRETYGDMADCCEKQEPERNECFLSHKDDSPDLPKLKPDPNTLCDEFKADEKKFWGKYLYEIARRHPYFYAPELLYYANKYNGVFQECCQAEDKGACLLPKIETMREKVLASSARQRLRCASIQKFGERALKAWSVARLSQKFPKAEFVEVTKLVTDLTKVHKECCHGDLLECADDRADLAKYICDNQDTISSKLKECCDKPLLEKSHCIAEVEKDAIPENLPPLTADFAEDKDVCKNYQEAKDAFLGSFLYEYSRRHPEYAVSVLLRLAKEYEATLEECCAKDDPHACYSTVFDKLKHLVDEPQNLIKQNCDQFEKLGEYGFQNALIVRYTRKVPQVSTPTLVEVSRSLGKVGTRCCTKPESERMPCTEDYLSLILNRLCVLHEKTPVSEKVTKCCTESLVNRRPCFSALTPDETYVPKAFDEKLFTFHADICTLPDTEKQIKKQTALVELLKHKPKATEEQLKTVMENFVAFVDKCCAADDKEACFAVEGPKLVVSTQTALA
Sequence of Left-right determination factor 2 (Homo sapiens) (O00292 whole entry, looked up): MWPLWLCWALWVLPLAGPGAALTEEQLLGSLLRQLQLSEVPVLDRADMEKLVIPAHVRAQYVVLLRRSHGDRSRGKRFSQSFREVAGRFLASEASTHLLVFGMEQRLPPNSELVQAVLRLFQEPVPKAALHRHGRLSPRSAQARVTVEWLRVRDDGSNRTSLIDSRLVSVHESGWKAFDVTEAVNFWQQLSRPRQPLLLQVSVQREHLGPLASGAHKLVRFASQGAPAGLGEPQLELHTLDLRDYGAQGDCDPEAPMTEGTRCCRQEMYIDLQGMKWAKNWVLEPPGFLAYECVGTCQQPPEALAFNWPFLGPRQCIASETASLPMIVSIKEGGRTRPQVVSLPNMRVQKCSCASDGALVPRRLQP
Sequence of Torsin-1A-interacting protein 1 (Homo sapiens) (Q5JTV8 whole entry, looked up): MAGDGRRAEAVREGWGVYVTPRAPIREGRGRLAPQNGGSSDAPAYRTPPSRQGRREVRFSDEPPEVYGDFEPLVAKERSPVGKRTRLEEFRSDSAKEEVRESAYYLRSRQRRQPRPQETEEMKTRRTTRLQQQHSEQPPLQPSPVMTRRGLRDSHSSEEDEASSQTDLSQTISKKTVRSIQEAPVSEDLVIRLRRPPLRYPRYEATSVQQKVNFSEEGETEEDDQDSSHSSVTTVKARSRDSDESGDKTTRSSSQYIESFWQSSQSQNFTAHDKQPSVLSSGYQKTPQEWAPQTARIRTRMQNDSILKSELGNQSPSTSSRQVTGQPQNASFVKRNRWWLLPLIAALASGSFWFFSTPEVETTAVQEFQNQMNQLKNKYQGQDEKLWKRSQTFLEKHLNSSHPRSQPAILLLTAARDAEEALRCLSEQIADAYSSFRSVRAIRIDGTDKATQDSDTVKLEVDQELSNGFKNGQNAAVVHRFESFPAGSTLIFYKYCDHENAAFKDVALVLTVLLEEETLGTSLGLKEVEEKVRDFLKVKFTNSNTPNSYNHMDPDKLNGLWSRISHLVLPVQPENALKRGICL

Row | Compound | composite z-score [1] | z-score [2] | composite z-score [3] | composite z-score [4] | composite z-score [5] | composite z-score [6] | composite z-score [7] | composite z-score [8] | composite z-score [9] | composite z-score [10] | composite z-score (Albumin (Bos taurus)) | composite Z-score [11] | composite z-score [12] | composite z-score [13] | composite z-score [14] | composite z-score [15] | composite z-score [16] | composite z-score (Sam68 (KHDRBS1)) | composite z-score [17] | composite z-score [18]
1 | NCCCCCNC(=O)[C@@H]1C[C@@H]2C(=O)N3CCC[C@H]3C(=O)N2[C@@H]1c1ccc(O)cc1 | 1.31 | -0.837 | 0.732 | 1.09 | 1.12 | 0.216 | 0.163 | -0.477 | 1.05 | 0.494 | 0.539 | -0.213 (inactive) | 0.0496 | 0.0214 | 0.442 | 1.19 | 0.666 | 0.776 | 0.466 | 0.893
2 | C=CCC(OC(C)=O)[C@@H]1[C@@H](N(Cc2cccc3ccccc23)C(=O)c2cccc3ccccc23)c2cc(OCCCO)ccc2N1C(=O)c1ccc2ccccc2c1 (stereo not given in full) | 0.475 | -0.351 | 0.156 | -0.0677 | 0.476 | -0.0748 | 0.0494 | 0.185 | 0.184 | 0.0426 | 0.0949 | 0.128 (inactive) | 0.0676 | -0.0883 | 0.206 | -0.203 | -0.225 | -0.047 | 0.0526 | -0.0264
3 | O=C1O[C@H](c2ccccc2)[C@H](c2ccccc2)N2[C@H]1[C@@H](C(=O)N1CCCCCCC1)[C@]1(C(=O)Nc3ccc(C#CC4(O)CCCCCC4)cc31)[C@H]2c1ccc(O)cc1 | 1.4 | -1.36 | 1.33 | 2.42 | 1.19 | 1.2 | 2.97 | 3.1 | 4.57 | 2.28 | -0.0339 | 5.24 (inactive) | 1.77 | 0.956 | 0.705 | 3.64 | 1.42 | 1.29 | 1.39 | 1.07
4 | Cc1ccc(S[C@]2(C(=O)NCc3ccccc3)CC(=O)N(Cc3cc(C(F)(F)F)cc(C(F)(F)F)c3)[C@@H]2c2ccc(CO)cc2I)cc1 | -0.262 | -0.861 | -1.24 | -0.36 | 0.585 | -0.228 | -0.319 | -0.216 | 0.0893 | -1.05 | -0.618 | -0.244 (inactive) | -0.338 | -0.161 | 0.699 | 0.67 | 0.0779 | -0.191 | -1.77 | -1.54
5 | [N-]=[N+]=Nc1ccccc1C[C@]1(C(=O)O)N=C(c2ccc(OCCCO)cc2)O[C@H]1c1ccccc1N=[N+]=[N-] | 0.99 | -1.02 | 0.282 | 2.1 | 0.923 | 0.0859 | -0.0263 | 2 | 1.5 | 1.22 | 0.893 | 0.644 (inactive) | 0.293 | 0.166 | 0.57 | 2.84 | 0.871 | 1.32 | 0.135 | 1.13
6 | O=C1C2C=CC(C(O)c3cc(C(F)(F)F)cc(C(F)(F)F)c3)N(Nc3ccccc3F)C2C(=O)N1c1ccccc1 (stereo not given) | 0.962 | -2.74 | -0.327 | 0.896 | 0.681 | -0.043 | 0.957 | 1.97 | 0.985 | 0.383 | 1.01 | -0.147 (inactive) | 0.114 | -0.0005 | 0.752 | 2.86 | 1.06 | 1.01 | -0.217 | 0.443
7 | CO[C@H]1O[C@H](CO)[C@@H](OC(=O)CCc2ccccc2)[C@H](OC(=O)c2cc3ccccc3[nH]2)[C@H]1OC(=O)c1cc2ccccc2[nH]1 | 1.34 | -3.2 | 0.817 | 1.65 | 0.193 | 0.055 | -0.138 | 0.248 | 1.21 | 0.889 | 0.777 | -0.134 (inactive) | -0.0284 | -0.223 | 0.68 | 0.78 | -0.206 | 1.22 | 0.453 | 1.09
8 | CCCCCCCCCCC(O)C1C=CC2C(=O)N(c3ccccc3)C(=O)C2N1Nc1ccccc1F (stereo not given) | 0.648 | -0.211 | -0.24 | 1.03 | 1.07 | -0.0715 | 0.246 | 0.238 | 0.0092 | 0.533 | 0.524 | -0.105 (inactive) | -0.0242 | -0.171 | 0.208 | 1.5 | 0.344 | 0.233 | -1.13 | 0.17
9 | C=CCN1C(=O)[C@@]2(O[C@@H](CCO)[C@H]([Si](C)(C)c3ccc(OC)cc3)[C@H]2C)c2cc(N3CCOC3=O)ccc21 | 1.31 | -4.84 | -0.135 | 0.278 | 0.444 | -0.0981 | -0.243 | -0.0239 | 0.878 | 0.105 | 0.729 | 0.0117 (inactive) | -0.0647 | -0.127 | 0.483 | -0.617 | 0.155 | 0.329 | -0.403 | 0.993
10 | C=CCNC(=O)[C@H]1[C@@H]2C(=O)O[C@@H](c3ccccc3)[C@@H](c3ccccc3)N2[C@@H](c2ccc(OCCO)cc2)[C@]12C(=O)N(C(=O)OCCOC)c1ccc(C#Cc3ccc(OC)cc3)cc12 | 1.4 | -2.54 | 0.631 | 0.512 | 0.14 | -0.0445 | 0.0976 | 0.447 | -0.0927 | 1.49 | 0.358 | -0.292 (inactive) | 0.154 | -0.0995 | 0.447 | 0.656 | 0.636 | 1.3 | 0.302 | 1.09
11 | O=C(NCCN1CCOCC1)[C@@H]1c2ccccc2C(=O)N(Cc2ccccc2)[C@H]1c1ccc(CO)cc1 | -0.639 | -0.887 | -1.45 | 0.446 | -1 | -0.219 | 0.214 | -0.224 | -1.47 | -1.06 | 0.16 | 0.283 (inactive) | -0.272 | -0.116 | 0.688 | 0.392 | -0.274 | -0.673 | -1.38 | 0.581
